The results in this text go back to PMC7862700, “An all-to-all approach to the identification of sequence-specific readers for epigenetic DNA modifications on cytosine”.

What all share (experiment): DAPPL (digital affinity profiling via proximity ligation, sequencing); 10 mM Tris-HCl pH 7.5, 50 mM NaCl, 1 mM DTT, 4% glycerol, room temperature, 30 min; GST-TFs on glutathione beads, 16-mer random dsDNA library, 0.1% formaldehyde crosslink after washing; high values mean tight binding
Common to all, as to settings: protein: recombinant; tags: N-terminal GST; dsDNA, one strand shown

The target in one assay is T1, ELK1 (Homo sapiens, UniProt P19419 1-428).
T1 sequence: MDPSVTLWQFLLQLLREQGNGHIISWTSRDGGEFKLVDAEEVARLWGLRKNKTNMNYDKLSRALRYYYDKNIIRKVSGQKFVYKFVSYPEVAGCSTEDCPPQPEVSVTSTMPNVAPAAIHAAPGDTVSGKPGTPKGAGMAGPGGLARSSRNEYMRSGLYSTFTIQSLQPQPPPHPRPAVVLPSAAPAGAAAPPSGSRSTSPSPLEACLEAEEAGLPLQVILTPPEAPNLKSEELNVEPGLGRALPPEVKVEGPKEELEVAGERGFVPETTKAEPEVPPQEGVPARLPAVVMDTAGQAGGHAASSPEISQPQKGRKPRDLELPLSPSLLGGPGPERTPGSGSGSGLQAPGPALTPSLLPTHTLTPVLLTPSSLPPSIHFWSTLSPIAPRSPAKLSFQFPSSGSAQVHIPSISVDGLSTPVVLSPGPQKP
In outline:
(§1)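 Beads coated with glutathione captured GST-fused human transcription factors that had been expressed in yeast, and the factors were then given DNA barcodes and pooled with a tag-only sample. The pools were incubated with 200 nmole of a random double-stranded 16-mer DNA library in Tris/NaCl/DTT/glycerol buffer for 30 min at room temperature, washed, crosslinked with 0.1% formaldehyde and proximity-ligated with BsaI/T4 ligase at 37 °C for 1 h. PCR amplification and Illumina NextSeq500 sequencing came last. Binding signal is each hexamer's read frequency for a factor divided by its frequency for the tag-only sample.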

Another assay addresses T2, ERG (Homo sapiens, UniProt P11308 1-479).
T2 sequence: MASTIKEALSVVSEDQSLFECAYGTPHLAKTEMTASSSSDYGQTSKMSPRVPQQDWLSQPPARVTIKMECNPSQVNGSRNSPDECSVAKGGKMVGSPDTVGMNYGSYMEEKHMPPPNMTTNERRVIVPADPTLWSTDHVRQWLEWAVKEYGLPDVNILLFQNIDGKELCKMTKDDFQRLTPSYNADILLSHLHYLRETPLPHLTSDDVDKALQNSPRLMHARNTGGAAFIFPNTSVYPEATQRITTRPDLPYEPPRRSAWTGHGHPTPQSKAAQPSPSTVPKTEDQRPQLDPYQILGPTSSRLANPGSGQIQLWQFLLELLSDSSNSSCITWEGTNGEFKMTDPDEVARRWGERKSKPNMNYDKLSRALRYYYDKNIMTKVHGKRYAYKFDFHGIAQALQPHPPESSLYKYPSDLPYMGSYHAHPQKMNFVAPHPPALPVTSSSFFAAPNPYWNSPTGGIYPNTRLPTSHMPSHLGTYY
In outline:
as §1

A further assay has as its target ELF1 (Homo sapiens, UniProt P32519 1-619). In outline: as §1
The next assay concerns the target T3, EHF (Homo sapiens, UniProt Q9NZC4 1-300).
T3 sequence: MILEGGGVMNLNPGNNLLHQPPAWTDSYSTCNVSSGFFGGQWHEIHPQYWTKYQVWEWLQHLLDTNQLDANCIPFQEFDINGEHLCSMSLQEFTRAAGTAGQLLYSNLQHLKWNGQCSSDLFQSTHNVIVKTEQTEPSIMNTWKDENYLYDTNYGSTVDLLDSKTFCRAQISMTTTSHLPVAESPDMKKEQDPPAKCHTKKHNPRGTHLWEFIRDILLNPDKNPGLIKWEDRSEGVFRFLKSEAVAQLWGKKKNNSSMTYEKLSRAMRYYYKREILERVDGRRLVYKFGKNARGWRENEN
In outline:
as §1

The target in another assay is SPIB (Homo sapiens, UniProt Q01892 1-262). In outline:
as §1

The target of a further assay is T4, ELK3 (Homo sapiens, UniProt P41970 1-407).
T4 sequence: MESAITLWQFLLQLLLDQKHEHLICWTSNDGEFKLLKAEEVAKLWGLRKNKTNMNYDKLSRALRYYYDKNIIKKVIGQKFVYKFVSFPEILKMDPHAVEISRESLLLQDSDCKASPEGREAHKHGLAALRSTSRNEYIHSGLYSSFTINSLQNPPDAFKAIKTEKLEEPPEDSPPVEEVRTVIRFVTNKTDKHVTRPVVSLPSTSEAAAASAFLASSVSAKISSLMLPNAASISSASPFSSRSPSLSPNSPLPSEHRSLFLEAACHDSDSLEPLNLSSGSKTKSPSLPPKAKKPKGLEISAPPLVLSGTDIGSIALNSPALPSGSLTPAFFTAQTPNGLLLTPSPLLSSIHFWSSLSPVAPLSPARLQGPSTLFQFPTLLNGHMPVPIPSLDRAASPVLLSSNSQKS
In outline:
as §1

Another assay addresses T5, SPIC (Homo sapiens, UniProt Q8N5J4 1-248).
T5 sequence: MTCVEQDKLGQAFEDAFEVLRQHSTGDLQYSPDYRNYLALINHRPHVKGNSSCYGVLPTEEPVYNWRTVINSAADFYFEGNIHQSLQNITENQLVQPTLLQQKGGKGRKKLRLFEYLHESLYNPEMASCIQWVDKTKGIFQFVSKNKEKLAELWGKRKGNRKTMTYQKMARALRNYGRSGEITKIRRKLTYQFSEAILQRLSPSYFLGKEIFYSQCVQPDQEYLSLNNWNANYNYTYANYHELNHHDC
In outline:
as §1

The next assay addresses ELF4 (Homo sapiens, UniProt Q99607 1-663). In outline:
as §1

A further assay addresses T6, ELK4 (Homo sapiens, UniProt P28324-2 1-405).
T6 sequence: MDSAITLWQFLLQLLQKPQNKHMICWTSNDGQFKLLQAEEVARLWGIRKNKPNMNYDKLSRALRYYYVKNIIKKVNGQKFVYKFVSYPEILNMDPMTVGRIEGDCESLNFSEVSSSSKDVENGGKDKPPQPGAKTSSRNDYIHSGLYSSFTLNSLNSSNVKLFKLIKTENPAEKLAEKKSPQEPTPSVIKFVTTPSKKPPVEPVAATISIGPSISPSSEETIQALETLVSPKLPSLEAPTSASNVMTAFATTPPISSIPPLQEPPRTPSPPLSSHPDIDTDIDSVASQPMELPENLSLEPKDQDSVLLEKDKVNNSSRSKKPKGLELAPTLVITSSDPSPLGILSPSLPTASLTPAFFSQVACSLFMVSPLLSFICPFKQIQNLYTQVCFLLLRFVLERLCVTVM
In outline: as §1

The target in another assay is ETV1 (Homo sapiens, UniProt P50549 1-477). In outline:
as §1

In the next assay the target is T7, ERF (Homo sapiens, UniProt P50548 1-548).
T7 sequence: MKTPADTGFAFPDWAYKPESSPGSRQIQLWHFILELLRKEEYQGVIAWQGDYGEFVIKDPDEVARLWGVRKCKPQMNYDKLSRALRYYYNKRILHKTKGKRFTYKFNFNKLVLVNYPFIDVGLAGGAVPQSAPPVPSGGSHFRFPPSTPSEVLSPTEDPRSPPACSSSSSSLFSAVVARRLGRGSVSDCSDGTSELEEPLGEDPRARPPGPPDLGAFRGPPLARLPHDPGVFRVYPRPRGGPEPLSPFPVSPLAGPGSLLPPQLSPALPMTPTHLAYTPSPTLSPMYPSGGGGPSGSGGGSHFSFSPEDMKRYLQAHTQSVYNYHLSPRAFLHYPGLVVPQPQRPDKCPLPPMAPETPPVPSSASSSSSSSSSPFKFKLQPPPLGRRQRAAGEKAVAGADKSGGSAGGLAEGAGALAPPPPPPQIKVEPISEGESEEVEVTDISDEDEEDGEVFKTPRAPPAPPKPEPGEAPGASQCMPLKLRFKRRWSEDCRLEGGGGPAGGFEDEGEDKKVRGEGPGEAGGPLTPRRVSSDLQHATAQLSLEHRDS
In outline:
as §1

Another assay deals with T8, ETV3L (Homo sapiens, UniProt Q6ZN32 1-361).
T8 sequence: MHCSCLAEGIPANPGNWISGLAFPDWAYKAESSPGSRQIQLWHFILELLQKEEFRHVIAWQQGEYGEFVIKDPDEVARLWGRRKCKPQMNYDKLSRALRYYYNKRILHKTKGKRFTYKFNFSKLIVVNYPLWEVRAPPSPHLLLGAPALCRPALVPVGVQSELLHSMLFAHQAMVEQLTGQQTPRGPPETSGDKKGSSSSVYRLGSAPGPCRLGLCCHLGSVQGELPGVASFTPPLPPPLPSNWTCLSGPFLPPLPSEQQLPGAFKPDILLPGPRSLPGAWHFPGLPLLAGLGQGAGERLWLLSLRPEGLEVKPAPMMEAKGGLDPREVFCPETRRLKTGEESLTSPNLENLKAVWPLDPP
In outline:
as §1

Another assay concerns the target T9, ETS2 (Homo sapiens, UniProt P15036 1-469).
T9 sequence: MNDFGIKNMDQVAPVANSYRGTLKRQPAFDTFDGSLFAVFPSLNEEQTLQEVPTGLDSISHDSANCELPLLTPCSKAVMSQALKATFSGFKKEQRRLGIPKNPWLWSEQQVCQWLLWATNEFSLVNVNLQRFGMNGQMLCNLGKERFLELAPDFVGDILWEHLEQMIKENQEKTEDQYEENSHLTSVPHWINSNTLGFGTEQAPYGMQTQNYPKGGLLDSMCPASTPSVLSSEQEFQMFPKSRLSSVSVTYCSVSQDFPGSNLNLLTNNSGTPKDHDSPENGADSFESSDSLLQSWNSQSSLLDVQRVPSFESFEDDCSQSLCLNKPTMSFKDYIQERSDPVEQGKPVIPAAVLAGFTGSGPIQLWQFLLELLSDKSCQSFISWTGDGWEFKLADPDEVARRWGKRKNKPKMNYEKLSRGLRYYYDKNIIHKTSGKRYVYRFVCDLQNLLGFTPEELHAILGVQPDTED
In outline: as §1

A further assay deals with ETV6 (Homo sapiens, UniProt P41212 1-452). In outline: as §1
The next assay addresses T10, GABPA (Homo sapiens, UniProt Q06546 1-454).
T10 sequence: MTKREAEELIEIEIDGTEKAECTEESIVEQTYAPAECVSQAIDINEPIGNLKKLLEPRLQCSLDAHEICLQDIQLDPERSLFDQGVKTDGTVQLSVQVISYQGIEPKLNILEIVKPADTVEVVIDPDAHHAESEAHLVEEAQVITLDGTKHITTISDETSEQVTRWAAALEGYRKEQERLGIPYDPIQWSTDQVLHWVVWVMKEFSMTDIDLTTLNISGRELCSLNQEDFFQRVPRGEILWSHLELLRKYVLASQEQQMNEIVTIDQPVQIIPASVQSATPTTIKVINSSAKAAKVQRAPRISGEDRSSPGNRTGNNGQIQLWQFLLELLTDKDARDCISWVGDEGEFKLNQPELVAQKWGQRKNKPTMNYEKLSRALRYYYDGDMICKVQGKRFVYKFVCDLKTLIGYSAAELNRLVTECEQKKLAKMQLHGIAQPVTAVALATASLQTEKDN
In outline: as §1

SPIB, sequence (Q01892 whole entry): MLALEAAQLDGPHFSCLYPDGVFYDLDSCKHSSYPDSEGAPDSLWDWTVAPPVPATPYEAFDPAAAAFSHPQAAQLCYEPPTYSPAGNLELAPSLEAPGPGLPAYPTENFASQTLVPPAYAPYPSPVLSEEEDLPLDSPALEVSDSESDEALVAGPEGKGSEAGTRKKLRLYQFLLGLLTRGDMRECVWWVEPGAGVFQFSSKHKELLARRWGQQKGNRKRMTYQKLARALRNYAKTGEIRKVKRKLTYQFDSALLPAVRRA
ELF4, sequence (Q99607 whole entry): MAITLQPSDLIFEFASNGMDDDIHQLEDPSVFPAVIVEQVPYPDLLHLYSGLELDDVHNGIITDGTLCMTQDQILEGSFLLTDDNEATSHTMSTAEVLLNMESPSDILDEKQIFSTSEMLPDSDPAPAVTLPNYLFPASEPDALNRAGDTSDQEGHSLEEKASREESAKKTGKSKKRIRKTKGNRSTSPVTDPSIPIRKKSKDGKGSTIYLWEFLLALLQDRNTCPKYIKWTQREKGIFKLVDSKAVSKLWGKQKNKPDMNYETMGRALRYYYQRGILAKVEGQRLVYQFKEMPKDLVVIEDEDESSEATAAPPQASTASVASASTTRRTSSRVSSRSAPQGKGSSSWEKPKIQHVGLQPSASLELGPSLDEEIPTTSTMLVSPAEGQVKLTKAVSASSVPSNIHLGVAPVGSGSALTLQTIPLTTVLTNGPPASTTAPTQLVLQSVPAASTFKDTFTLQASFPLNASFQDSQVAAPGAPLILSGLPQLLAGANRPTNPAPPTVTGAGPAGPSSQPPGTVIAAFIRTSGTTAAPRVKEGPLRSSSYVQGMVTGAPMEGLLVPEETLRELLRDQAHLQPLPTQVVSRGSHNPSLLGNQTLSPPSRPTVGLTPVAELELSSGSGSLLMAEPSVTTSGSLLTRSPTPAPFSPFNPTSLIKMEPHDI
ELF1, sequence (P32519 whole entry): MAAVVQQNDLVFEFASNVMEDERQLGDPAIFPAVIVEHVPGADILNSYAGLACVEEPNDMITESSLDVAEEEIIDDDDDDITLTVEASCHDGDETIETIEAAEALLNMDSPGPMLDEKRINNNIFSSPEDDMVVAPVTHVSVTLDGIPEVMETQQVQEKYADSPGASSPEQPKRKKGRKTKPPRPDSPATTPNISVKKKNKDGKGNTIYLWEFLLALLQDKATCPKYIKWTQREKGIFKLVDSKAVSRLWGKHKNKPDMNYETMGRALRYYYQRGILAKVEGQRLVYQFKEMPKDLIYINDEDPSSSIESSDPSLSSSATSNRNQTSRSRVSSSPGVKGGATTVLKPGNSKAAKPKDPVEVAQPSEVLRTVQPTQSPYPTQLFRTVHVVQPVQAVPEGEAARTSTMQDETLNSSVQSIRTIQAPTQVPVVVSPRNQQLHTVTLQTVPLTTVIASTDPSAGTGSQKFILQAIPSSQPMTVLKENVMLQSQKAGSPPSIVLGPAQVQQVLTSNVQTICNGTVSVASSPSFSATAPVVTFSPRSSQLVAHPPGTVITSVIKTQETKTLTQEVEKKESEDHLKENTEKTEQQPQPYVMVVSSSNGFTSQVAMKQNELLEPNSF
ETV6, sequence (P41212 whole entry): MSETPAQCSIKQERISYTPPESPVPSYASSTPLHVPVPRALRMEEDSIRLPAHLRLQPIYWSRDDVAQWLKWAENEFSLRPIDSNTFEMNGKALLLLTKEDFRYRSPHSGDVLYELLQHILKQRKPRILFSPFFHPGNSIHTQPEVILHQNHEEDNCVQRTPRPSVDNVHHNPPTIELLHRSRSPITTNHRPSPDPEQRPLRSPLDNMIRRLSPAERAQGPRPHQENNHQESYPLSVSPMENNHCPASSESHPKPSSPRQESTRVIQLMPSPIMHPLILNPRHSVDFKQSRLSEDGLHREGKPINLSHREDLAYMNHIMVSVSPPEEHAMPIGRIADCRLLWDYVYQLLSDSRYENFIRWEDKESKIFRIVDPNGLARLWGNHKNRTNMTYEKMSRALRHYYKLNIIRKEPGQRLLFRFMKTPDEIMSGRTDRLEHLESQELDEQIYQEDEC
ETV1, sequence (P50549 whole entry): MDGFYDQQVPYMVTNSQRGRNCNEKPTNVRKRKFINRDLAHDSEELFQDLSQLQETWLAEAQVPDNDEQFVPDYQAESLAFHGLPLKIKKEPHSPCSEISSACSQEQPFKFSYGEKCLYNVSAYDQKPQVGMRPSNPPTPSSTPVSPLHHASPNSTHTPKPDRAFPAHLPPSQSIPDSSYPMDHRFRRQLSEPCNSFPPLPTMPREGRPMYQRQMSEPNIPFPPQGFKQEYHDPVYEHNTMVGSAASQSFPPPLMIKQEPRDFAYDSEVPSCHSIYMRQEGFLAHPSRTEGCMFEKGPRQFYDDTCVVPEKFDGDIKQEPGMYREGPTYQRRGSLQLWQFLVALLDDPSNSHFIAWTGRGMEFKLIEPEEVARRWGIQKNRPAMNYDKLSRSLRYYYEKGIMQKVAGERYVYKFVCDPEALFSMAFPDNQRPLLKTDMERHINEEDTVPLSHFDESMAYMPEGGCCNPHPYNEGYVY

As for TGGTTG, the binding signal with ELK1 was 1.02 fold enrichment (6-mer frequency, TF over GST control); with ERG, 1.01 fold enrichment (6-mer frequency, TF over GST control); with ELF1, 1.02 fold enrichment (6-mer frequency, TF over GST control); with EHF, 1.02 fold enrichment (6-mer frequency, TF over GST control); with SPIB, 1.08 fold enrichment (6-mer frequency, TF over GST control); with ELK3 it was 1.03 fold enrichment (6-mer frequency, TF over GST control). The binding signal with SPIC is 1.08 fold enrichment (6-mer frequency, TF over GST control); with ELF4, 1.03 fold enrichment (6-mer frequency, TF over GST control); with ELK4 it was 1.09 fold enrichment (6-mer frequency, TF over GST control); with ETV1, 1.05 fold enrichment (6-mer frequency, TF over GST control); in the assay with ERF it was 1.1 fold enrichment (6-mer frequency, TF over GST control); with ETV3L, 1.03 fold enrichment (6-mer frequency, TF over GST control). Further, the binding signal with ETS2 was 1.08 fold enrichment (6-mer frequency, TF over GST control); in the assay with ETV6, 1 fold enrichment (6-mer frequency, TF over GST control).

As for GCTGCA, the binding signal with ELK1 was 1.07 fold enrichment (6-mer frequency, TF over GST control); in the assay with GABPA it was 1.05 fold enrichment (6-mer frequency, TF over GST control); with ELF1, 1.05 fold enrichment (6-mer frequency, TF over GST control); with EHF, 1.08 fold enrichment (6-mer frequency, TF over GST control); in the assay with SPIB, 1.07 fold enrichment (6-mer frequency, TF over GST control); with SPIC, 1.09 fold enrichment (6-mer frequency, TF over GST control). Also, the binding signal with ELF4 was 1.05 fold enrichment (6-mer frequency, TF over GST control); with ELK4, 1.08 fold enrichment (6-mer frequency, TF over GST control); in the assay with ERF, 1.2 fold enrichment (6-mer frequency, TF over GST control); with ETV3L, 1.11 fold enrichment (6-mer frequency, TF over GST control); with ETS2, 1.07 fold enrichment (6-mer frequency, TF over GST control); in the assay with ETV6 it was 1 fold enrichment (6-mer frequency, TF over GST control).
